# This excerpt belongs to a sample that is enriched for hits.
# mHTT CaM bind – mutant huntingtin-calmodulin interaction inhibitors – biochemical, AlphaScreen, primary screen | P42858 | AlphaScreen His-mHTT/GST-CaM binding, luminescence | inhibition, % at 15 µM | 3.6% of 190,000 active;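 also: 0% = both proteins with DMSO and 100% = one protein alone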
# Target sequence (P42858 whole entry, looked up, stated change not applied): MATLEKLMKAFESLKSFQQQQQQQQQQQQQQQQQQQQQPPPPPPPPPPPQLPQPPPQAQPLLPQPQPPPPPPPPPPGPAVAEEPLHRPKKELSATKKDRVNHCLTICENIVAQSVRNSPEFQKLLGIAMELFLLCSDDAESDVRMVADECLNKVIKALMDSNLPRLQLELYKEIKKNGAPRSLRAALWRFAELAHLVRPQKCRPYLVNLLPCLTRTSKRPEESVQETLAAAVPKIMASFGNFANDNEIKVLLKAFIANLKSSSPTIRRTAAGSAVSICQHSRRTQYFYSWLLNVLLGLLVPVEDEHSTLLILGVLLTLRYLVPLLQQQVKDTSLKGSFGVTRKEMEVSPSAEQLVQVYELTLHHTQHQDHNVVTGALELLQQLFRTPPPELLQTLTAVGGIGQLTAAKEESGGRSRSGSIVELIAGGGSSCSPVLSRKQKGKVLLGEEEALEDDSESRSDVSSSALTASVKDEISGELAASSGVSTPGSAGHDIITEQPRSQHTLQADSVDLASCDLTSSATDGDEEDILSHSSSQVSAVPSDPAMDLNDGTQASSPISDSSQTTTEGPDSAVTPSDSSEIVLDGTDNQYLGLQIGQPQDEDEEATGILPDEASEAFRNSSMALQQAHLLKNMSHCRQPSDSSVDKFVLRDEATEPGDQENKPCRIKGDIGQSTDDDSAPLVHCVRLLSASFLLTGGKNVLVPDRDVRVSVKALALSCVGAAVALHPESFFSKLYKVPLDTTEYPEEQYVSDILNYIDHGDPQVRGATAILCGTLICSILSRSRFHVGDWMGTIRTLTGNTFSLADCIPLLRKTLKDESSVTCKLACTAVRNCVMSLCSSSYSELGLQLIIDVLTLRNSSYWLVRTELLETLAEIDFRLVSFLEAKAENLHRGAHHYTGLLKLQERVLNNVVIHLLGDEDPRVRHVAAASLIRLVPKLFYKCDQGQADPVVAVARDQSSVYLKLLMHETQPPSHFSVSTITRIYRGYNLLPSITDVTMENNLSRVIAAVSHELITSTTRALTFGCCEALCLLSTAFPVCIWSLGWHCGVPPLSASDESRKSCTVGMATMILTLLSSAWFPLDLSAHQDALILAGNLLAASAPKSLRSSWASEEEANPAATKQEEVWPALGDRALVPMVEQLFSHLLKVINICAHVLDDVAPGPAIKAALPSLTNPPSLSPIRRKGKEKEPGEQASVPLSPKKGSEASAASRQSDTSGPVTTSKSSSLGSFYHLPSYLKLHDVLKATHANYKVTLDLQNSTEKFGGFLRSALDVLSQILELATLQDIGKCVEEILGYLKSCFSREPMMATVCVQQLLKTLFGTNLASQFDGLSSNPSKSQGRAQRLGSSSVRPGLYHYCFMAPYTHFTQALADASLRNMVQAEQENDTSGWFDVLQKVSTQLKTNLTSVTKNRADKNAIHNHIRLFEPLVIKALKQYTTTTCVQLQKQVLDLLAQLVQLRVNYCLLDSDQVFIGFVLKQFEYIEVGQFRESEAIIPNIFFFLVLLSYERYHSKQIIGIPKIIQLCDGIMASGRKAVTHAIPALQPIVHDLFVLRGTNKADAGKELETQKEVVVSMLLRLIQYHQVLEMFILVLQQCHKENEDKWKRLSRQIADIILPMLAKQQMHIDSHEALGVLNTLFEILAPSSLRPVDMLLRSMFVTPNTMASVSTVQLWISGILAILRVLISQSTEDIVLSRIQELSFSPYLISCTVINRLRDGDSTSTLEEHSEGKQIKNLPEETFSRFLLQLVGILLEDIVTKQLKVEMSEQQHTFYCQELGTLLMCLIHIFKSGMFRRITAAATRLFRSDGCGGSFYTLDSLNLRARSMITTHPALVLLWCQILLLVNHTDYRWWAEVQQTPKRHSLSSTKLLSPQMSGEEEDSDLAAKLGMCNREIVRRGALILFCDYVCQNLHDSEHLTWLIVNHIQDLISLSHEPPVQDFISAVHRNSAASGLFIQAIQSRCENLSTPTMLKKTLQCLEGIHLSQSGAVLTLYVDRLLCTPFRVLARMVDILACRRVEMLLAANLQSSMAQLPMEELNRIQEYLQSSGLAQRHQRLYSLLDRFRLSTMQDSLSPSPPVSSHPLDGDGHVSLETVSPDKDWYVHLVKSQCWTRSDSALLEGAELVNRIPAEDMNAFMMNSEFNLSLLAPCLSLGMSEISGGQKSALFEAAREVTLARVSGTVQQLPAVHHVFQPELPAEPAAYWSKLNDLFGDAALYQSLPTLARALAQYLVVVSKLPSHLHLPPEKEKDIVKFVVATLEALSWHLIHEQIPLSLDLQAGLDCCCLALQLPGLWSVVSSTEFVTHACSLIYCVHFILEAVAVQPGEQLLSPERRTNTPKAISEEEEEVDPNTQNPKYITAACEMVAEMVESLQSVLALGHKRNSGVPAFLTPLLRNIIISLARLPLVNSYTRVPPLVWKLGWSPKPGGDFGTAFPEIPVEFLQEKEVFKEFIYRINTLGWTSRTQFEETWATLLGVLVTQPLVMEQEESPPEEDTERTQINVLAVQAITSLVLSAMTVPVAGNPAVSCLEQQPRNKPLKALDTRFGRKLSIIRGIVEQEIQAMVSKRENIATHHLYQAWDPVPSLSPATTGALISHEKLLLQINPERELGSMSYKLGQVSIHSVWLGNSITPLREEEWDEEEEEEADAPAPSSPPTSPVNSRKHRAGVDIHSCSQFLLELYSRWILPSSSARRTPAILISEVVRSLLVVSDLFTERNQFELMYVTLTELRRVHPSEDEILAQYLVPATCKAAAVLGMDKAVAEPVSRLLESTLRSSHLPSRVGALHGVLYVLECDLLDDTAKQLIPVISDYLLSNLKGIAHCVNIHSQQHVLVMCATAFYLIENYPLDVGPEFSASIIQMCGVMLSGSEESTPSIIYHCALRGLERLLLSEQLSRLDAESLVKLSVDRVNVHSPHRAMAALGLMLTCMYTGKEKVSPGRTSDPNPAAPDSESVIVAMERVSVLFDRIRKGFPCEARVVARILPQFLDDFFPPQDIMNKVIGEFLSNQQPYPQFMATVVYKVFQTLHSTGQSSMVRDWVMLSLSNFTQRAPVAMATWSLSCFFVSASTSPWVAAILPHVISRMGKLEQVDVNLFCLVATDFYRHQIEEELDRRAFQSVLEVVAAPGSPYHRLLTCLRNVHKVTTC
# Pf apPOL block – Pf-apPOL inhibitors, biochemical, fluorescence | Plasmodium falciparum apicoplast DNA polymerase (apPOL) | Recombinant Pf-apPOL, molecular beacon fluorescence, 1.5 h | inhibition, % at 10 µM | 0.25% of 210,000 active
# The depositor's hits bear a star; · = no result shown. Rule as the data show it: active = inhibition above about 50%; inactive = the rest.
SMILES,mHTT CaM bind,Pf apPOL block
CCc1n[nH]c(CC)c1NC(=O)c1cccc(OC)c1,-8,2
CCCN1CCc2nc(SCc3c(F)cccc3Cl)[nH]c(=O)c2C1,2,-3
CC1CCCN(c2nc(-c3ccc([N+](=O)[O-])cc3)nc3ccccc23)C1 (stereo not given),60*,0
O=C(CSc1n[nH]c(-c2ccncc2)n1)c1ccc(F)cc1,9,1
O=C(c1ccc2c(c1)OCO2)N1CCOC2(CCOCC2)C1,-1,-1
Cc1ccnc(NC(=O)CSc2nc(C)cc(C)n2)c1,-2,-1
Cc1ccc(N=Cc2cc(Cl)cc([N+](=O)[O-])c2O)c(O)c1,56*,-4
CC(C)NC(=O)NC(C)(C)COC12CC3CC(CC(C3)C1)C2,-9,·
CC[C@@H]1C(c2cccc(C)c2)=NN(c2ccccc2)[C@H]1C(=O)N1CCOC1=O,-22,-4
CSc1ccc(N2CC(c3nnc(NC(=O)C4CCCCC4)o3)CC2=O)cc1 (stereo not given),0,0
Cn1nc(C(=O)NCc2ccc(Cl)cc2)c2c1CCN(C(=O)Cc1ccccc1)C2,95*,2
COc1cc(OC)cc(C(=O)N2CCc3cn(C)c4cccc(c34)C2)c1,55*,-1
NS(=O)(=O)c1ccc(Nc2nc(-c3ccncc3)cs2)cc1,5,-1
CCCC(CCC)C(=O)N1CCc2c(c(C(=O)NCc3ccc(F)cc3)nn2C)C1,77*,-5
COc1ccc(-c2coc3cc(OCCN4CCC(C)CC4)ccc3c2=O)cc1OC,15,-4
COc1cc(C(=O)NCC(c2cccc3ccccc23)N2CCCC2)c([N+](=O)[O-])cc1OC (stereo not given),41,-1
CCN1c2ccccc2C(=O)NC12CCN(C(=O)NCc1ccc(F)cc1)CC2,1,-10
CS(=O)(=O)N1CCC(C(=O)Nc2nnc(-c3cc(Cl)ccc3Cl)o2)CC1,-4,3
CC(C)CCC(=O)N1CCN(c2nc(CN3CCCCC3)cs2)CC1,-7,1
O=C(NC1CCCCC1)c1cc(S(=O)(=O)N2CCOCC2)cs1,2,-6
COc1cccc(-c2noc(C3CCCN3C(=O)Nc3cccc(Cl)c3)n2)c1 (stereo not given),-8,-2
CNc1ncnc2c1C(c1cccc([N+](=O)[O-])c1)c1c(NC)ncnc1O2,13,75*
O=C(c1cccc(Cl)c1)N1CCC(C(=O)N2CCN(Cc3ccccc3)CC2)CC1,10,0
O=C1/C(=C/C2CCCO2)CC/C1=C\C1CCCO1 (stereo not given),68*,·
O=C(CSc1nnc(NC(=O)Cc2cccs2)s1)Nc1ccc2c(c1)OCCO2,2,4
SMILES,mHTT CaM bind,Pf apPOL block
CS(=O)(=O)Nc1cccc(NC(=O)Cc2csc(NC(=O)c3cnccn3)n2)c1,97*,20
c1ccc(-c2nnc3sc(C4CCCCC4)nn23)nc1,5,·
O=C(c1ccccc1)N1CCCC(c2nc(-c3ccc(F)cc3)n[nH]2)C1 (stereo not given),3,-1
CCCC1CCC2(CCCN2CCOC(=S)Nc2cccc(Cl)c2)CC1 (stereo not given),28,-4
CC(C)C(=O)N1CCN(c2nc3c(s2)CC(C(=O)NCC2CCCCC2)CC3)CC1 (stereo not given),6,3
Cc1cc(Cl)cc2c3c([nH]c12)CCC(NC(=O)C1CCCC1)C3 (stereo not given),49,-4
O=C(Nc1nc(-c2ccccn2)cs1)c1ccc([N+](=O)[O-])o1,74*,-55
COc1cc(OC)cc(C(=O)Nc2nc(-c3ccccn3)cs2)c1,100*,-6
COc1ccc(C2=NN(CCc3ccccn3)C(=O)C2)cc1,87*,0
CC(C)C1C(=O)N(Cc2cn(Cc3ccco3)nn2)CCS(=O)(=O)N1Cc1ccc(-c2ccc(Cl)cc2)cc1 (stereo not given),50,-14
CCN1C(=O)COc2ccc(-c3noc(C=Cc4ccc(C)cc4)n3)cc21,-6,-5
CNC(=O)c1cc(C)nc2ccc(C)cc12,-1,84*
CCCN1CCN(CCNC(=O)c2ccnc(N3CCNC(c4ccccc4)C3)c2)CC1 (stereo not given),2,-4
CCN1CCC2(CC1)N=C(c1ccccc1O)CC(c1ccccc1O)N2 (stereo not given),35,-3
O=C(NCC1CC1)C1CCC(c2ccccc2)N(C(=O)C2CC2)C1 (stereo not given),-1,3
COC(=O)c1cnc2nc(C)ccc2c1Nc1cc(Cl)ccc1C,65*,0
C=CCN(c1ccccc1)S(=O)(=O)c1ccc2[nH]cc(C(=O)NCCCC)c(=O)c2c1,32,-5
CCC(=O)NC(c1ccc(C)cc1)c1cc([N+](=O)[O-])c2cccnc2c1O (stereo not given),100*,-5
Cn1c(Cl)cnc1C1CC(c2cc(Cl)ccc2O)=NN1 (stereo not given),67*,3
O=C(NCc1csc(-c2cccs2)n1)C1CCN(C(=O)c2ccccc2F)CC1,8,-8
COc1cc(C)c(CNc2cc(C)ccc2OC)cc1C,89*,-7
CN=C(C)C(C(=O)OC)=C(O)c1c([N+](=O)[O-])c(C)nn1C,·,-14
Cc1cccc(C2=NN(c3ccccc3)[C@H](CO)[C@H]2C)c1,-5,-4
CCc1ccccc1N=Cc1c(O)[nH]c2ccccc12,28,0
N#CC1=C(N)NC(SCC(=O)Nc2ccc(Br)cc2)=C(C#N)C12CCCCC2,83*,-8
SMILES,mHTT CaM bind,Pf apPOL block
COc1ccc(NC(=O)CCC2CCCCC2)cc1OC,9,-2
COc1ccc(NC(=O)C(CCS(C)(=O)=O)NC(C)=O)c(OC)c1 (stereo not given),7,-6
O=C(c1cccn2c(=O)c3cc(Cl)ccc3nc12)N1CCN(c2ccc(Cl)cc2)CC1,-422,2
CC1(C)C(C=C(Cl)Cl)C1C(=O)Nc1cccc(Cl)c1Cl (stereo not given),-34,0
COc1ccc(C2CC(c3cccc(F)c3)=NN2C(=O)CN2CCOCC2)cc1 (stereo not given),74*,-5
O=[N+]([O-])c1ccc(N2CCN(CCO)CC2)c(Cl)c1,0,31
O=C(O)c1cccc(NC2=CC(=NS(=O)(=O)c3cccs3)c3ccccc3C2=O)c1,44,22
CC(=O)c1sc(NC(=O)c2cc(Cl)sc2Cl)nc1-c1ccccc1,-16,1
CCCC(=O)N(CCN1CCOCC1)c1nc2ccc(Br)cc2s1,26,-9
Cc1ccc(C(=O)Nc2ccc(N3CCCN(C(=O)CC(C)C)CC3)nc2)cc1,46,-14
COc1cccc2ccc(C=C3Oc4cc(O)ccc4C3=O)nc12,17,62*
C=CCc1ccccc1OCC(O)CN1CCN(c2cccc(Cl)c2)CC1 (stereo not given),99*,-2
O=C(NCc1ccc2c(c1)OCO2)c1ccc([N+](=O)[O-])cc1,-2,-1
Cc1sc2ccn(C)c(=O)c2c1C(=O)N1CCN(c2ccc(Cl)cc2)CC1,70*,-6
COc1ccc(NC(=O)N2CCc3nc4cc(-c5ccccc5)[nH]n4c(=O)c3C2)c(OC)c1,0,-5
COc1cc(OC)cc(C(=O)Nc2nc(C(=O)NC(C)c3ccccc3)cs2)c1 (stereo not given),-9,-3
